# Assay results from the supplement of paper PMC5407854, “Inhibitor of ppGalNAc-T3-mediated O-glycosylation blocks cancer cell invasiveness and lowers FGF23 levels” (eLife, 2017).
# The full ranking holds about 1,700 compounds; the median of “T3 sensor activation Q score (MG/GFP ratio z-score vs DMSO controls)” is about 0.25, and the highest 2% start at about 1.9. What follows is part of a selection rich in the highest values, with near analogues and random picks from the rest.
# System: ppGalNAc-T3 sensor
# Assay: T3 sensor activation Q score (MG/GFP ratio z-score vs DMSO controls) (SD units); higher = more sensor activation (inhibition of ppGalNAc-T3 glycosylation)
# Conditions: HEK293 sensor cells; 10 µM; 6 h
# Procedure: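 Cells were treated with compound at 10 uM for 6 h, then MG/GFP ratio was read by flow cytometry (10,000 cells per well, duplicate wells). Q = (R - R_neg)/SD_neg relative to DMSO vehicle controls; the signal rises when the glycosyltransferase is inhibited.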
row,Compound,T3 sensor activation Q score
1,NC(N)=NCCCS(=O)(=O)Nc1ccc(Nc2c3ccccc3nc3cc([N+](=O)[O-])ccc23)cc1,-0.75
2,O=c1cc(-c2ccccc2)nc2cc(-c3ccco3)[nH]n12,0.35
3,Cc1ccc(N=Nc2c(O)c3ccccc3[nH]c2=O)c(S(=O)(=O)N(C)C)c1,0.95
4,CCCNC(=O)c1ccc(S(N)(=O)=O)cc1,0.65
5,NC(=O)CCC(C(=O)O)N1C(=O)c2ccc(O)cc2C1=O (stereo not given),-0.1
6,OCC1(CO)CC2(C1)CC(CO)(CO)C2,-1.15
7,c1ccc(Nc2cccc3c(Nc4ccccc4)cccc23)cc1,-0.45
8,ClCC(CNCc1ccccc1)c1ccccc1 (stereo not given),0.35
9,S=c1[nH]cc2cnccn12,-1.4
10,NC1(N2SC(S)=C3CCCC=C32)CCCCC1,0.75
11,Nc1ccc2c(c1)Cc1cc(Cl)c(Cl)cc1-2,-0.65
12,Cc1cnc2cc(Cl)ccc2c1SCC(=O)O,0.5
13,O=[N+]([O-])C1C(c2ccccc2)C12c1ccccc1-c1ccccc12 (stereo not given),3.55
14,Nc1c(Cl)ncnc1NCCO,0.55
15,O=C(COc1ccc([N+](=O)[O-])cc1Cl)N1CCOCC1,1.85
16,Clc1ncnc2[nH]ccc12,-0.05
17,Cc1c(CCO)c(=O)n2n1CCCC2,-0.55
18,CC(C)(C)NC(=O)c1ccc(C(=O)NC(C)(C)C)cc1,-0.4
19,COc1c(C=O)c2c(c(OC)c1OC)-c1ccc(OC)c(=O)cc1C(NC(C)=O)CC2 (stereo not given),4.1
20,COc1cc(Cl)c(CC(=O)c2c[nH]c3ccccc23)cc1OC,1.05

row,Compound,T3 sensor activation Q score
1,O=C(Nc1ccc(Nc2ccncc2)cc1)c1ccc([N+](=O)[O-])cc1,0.75
2,COc1ccccc1NC(=O)c1cc2ccccc2cc1O,-0.55
3,CC(=O)[C@H]1CC[C@H]2[C@@H]3CCC4=CC(=O)CC[C@]4(C)[C@@]3(F)[C@@H](O)C[C@]12C,0.55
4,O=C(N(c1ccccc1)c1ccccc1)N(c1ccccc1)c1ccccc1,1
5,CCCN(CCC)CC(=O)N1CC(=O)Nc2ccccc21,0.55
6,C(=N\n1cnnc1)/c1ccc2c(c1)CCC2,0.05
7,COC(=O)C1(F)C(=O)NC(=O)NC1OC (stereo not given),0.6
8,O=C1OCC/C1=C\NCCCCCCCCN/C=C1\CCOC1=O,1.2
9,CC(C)NC(=O)c1ccc(C(C)C)cc1,-0.3
10,COc1cc(Nc2c(C#N)cnc3cc(OCCCN4CCN(C)CC4)c(OC)cc23)c(Cl)cc1Cl,1
11,CNNCc1ccc(C(=O)NC(C)C)cc1,1.85
12,CC1CC=C(O)C12OCC(C)(C)CO2 (stereo not given),-0.05
13,CS/C(=N\S(=O)(=O)c1ccccc1)NNC(=O)c1c(-c2c(Cl)cccc2Cl)noc1C,0.65
14,COC(=O)c1cc2c(n1S(=O)(=O)c1ccc(C)cc1)C(=O)C(=O)c1[nH]cc(C(=O)OCc3ccccc3)c1-2,0.25
15,Cn1c(CO)cnc1-c1ccccc1,0.3
16,O=c1cc(-c2cccnc2)oc2c1ccc1ccccc12,1.25
17,Cn1c(N)c(C(=O)/C=C/c2ccccc2)c(=O)[nH]c1=O,1.7
18,CC1=C2C3OC(=O)C(C)C3CCC2(C)C=C(Cl)C1=O (stereo not given),1.1
19,CC1(C)N=C(N)NC(=NCCCOc2ccc([N+](=O)[O-])cc2)N1,0.35
20,CCOC(=O)c1nn(-c2ccccc2)cc1O,0.05
